Reference: PubChem BioAssay (EPA / NIEHS)
Inconclusive results are not listed. Active and inactive are the calls of the source. How the source made its calls, unless noted: active means hit-call score of the fitted dose curve at least 0.9, where 1 is the maximum; inactive means score below 0.9.

Key:
[1] = biological target: human Thyroid Receptor alpha (THRa1), THRA (gene 7067) (UniProt P10827); assay: ATG_THRa1_TRANS: Attagene TRANS-FACTORIAL HepG2 Assay for human Thyroid Receptor alpha (THRa1) (AID 2283014; active means hit-call score of the fitted dose curve at least 0.9, where 1 is the maximum)
How it was run: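 Transcripts from GAL4-UAS-driven reporters, measured after 24 h compound exposure by RT-PCR plus capillary electrophoresis of 6-FAM-labeled fragments, were fitted for gain of signal relative to DMSO. Cells: transiently transfected HepG2 expressing NR-Gal4 chimeras.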

[2] = read-out: E-selectin (Homo sapiens) (UniProt P16581); assay: BSK_3C_Eselectin: BioMAP Diversity Plus: 3C Assay for Eselectin Biomarker Activity (AID 2283015); conditions: primary human endothelial cells (HUVEC); actives raise or lower the signal;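 on outcome: cell surface E-selectin protein quantified by ELISA 24 h after dosing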
How it was run: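 E-selectin ELISA readout, fitted bidirectionally relative to DMSO, taken 24 h post-dosing in HUVEC cultures of the 3C system. Overt cytotoxicity tracked with sulforhodamine B staining of parallel wells.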

[3] = read-out: Interleukin-1 alpha (IL1a), IL1A (gene 3552); assay: BSK_BE3C_IL1a: BioMAP Diversity Plus: BE3C Assay for Interleukin-1 alpha (IL1a) Biomarker Activity (AID 2283016); conditions: primary human bronchial epithelial cells; actives raise or lower the signal
How it was run: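 BE3C primary human bronchial epithelium; cpd 24 h; IL-1a by ELISA; bidirectional fit vs DMSO; parallel SRB (0.1% SRB, 10% TCA fix, 560 nm) for cytotoxicity.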

[4] = read-out: Monocyte Chemoattractant Protein-1 (MCP1), CCL2 (gene 6347); assay: BSK_3C_MCP1: BioMAP Diversity Plus: 3C Assay for Monocyte Chemoattractant Protein-1 (MCP1) Biomarker Activity (AID 2283017); conditions: primary human endothelial cells (HUVEC); actives raise or lower the signal
How it was run: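 MCP-1 was measured by ELISA 24 h after dosing in primary HUVEC 3C cultures and fitted in both directions relative to DMSO; cytotoxicity was checked by SRB total-protein staining in parallel wells.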

[5] = read-out: Monocyte Chemoattractant Protein-1 (MCP1), CCL2 (gene 6347); assay: BSK_4H_MCP1: BioMAP Diversity Plus: 4H Assay for Monocyte Chemoattractant Protein-1 (MCP1) Biomarker Activity (AID 2283018); conditions: primary human endothelial cells (HUVEC); actives raise or lower the signal
How it was run: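 ELISA read-out of MCP-1 from human vascular endothelial primary cells taken at 24 hours after compound exposure. Activity was fitted in both directions relative to DMSO, which served as negative control.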

[6] = read-out: Human Leukocyte Antigen - DR isotype (HLADR), HLA-DRA (gene 3122); assay: BSK_3C_HLADR: BioMAP Diversity Plus: 3C Assay for Human Leukocyte Antigen - DR isotype (HLADR) Biomarker Activity (AID 2283019); conditions: primary human endothelial cells (HUVEC); actives raise or lower the signal;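 on outcome: ELISA of cell-surface HLA-DR on HUVEC 24 h after dosing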
How it was run: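 Bidirectional fitting against DMSO was applied to the HLA-DR ELISA signal from human umbilical vein endothelial cells, 24 h post-dose. Cytotoxicity came from parallel SRB total-protein staining; 3C proliferation was counted by SRB at 48 h.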

[7] = read-out: Monokine induced gamma interferon (MIG), CXCL9 (gene 4283); assay: BSK_3C_MIG: BioMAP Diversity Plus: 3C Assay for Monokine induced gamma interferon (MIG) Biomarker Activity (AID 2283021); conditions: primary human endothelial cells (HUVEC); actives raise or lower the signal;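 on AC50: MIG protein level measured by immunoassay in the treated endothelial cultures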
How it was run: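 Read-out is ELISA detection of MIG on human umbilical vein endothelial cells, taken 24 h after dosing. Gain or loss of signal was scored relative to DMSO controls using bidirectional curve fitting.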

[8] = biological target: human Vitamin D Receptor (VDR), VDR (gene 7421) (UniProt P11473); assay: ATG_VDR_TRANS: Attagene TRANS-FACTORIAL HepG2 Assay for human Vitamin D Receptor (VDR) (AID 2283022; active means hit-call score of the fitted dose curve at least 0.9, where 1 is the maximum)
How it was run: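 Transactivation by an exogenous VDR-Gal4 chimera in transiently transfected HepG2 cells was measured as reporter transcript level 24 hours after chemical treatment. RT-PCR products were analysed by capillary electrophoresis and fitted in the positive direction relative to DMSO.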

[9] = read-out: Interleukin-8 (IL8), CXCL8 (gene 3576); assay: BSK_3C_IL8: BioMAP Diversity Plus: 3C Assay for Interleukin-8 (IL8) Biomarker Activity (AID 2283020); conditions: primary human endothelial cells (HUVEC); actives raise or lower the signal
How it was run: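 ELISA read-out of IL-8 from human umbilical vein endothelium, measured 24 h after chemical dosing. Activity is expressed relative to DMSO negative control, with both increases and decreases fitted.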

[10] = biological target: human Retinoid X Receptor beta (RXRb), RXRB (gene 6257) (UniProt P28702); assay: ATG_RXRb_TRANS: Attagene TRANS-FACTORIAL HepG2 Assay for human Retinoid X Receptor beta (RXRb) (AID 2283013; active means hit-call score of the fitted dose curve at least 0.9, where 1 is the maximum)
How it was run: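 Transfect HepG2 with GAL4-UAS multi-reporter constructs (chimeric NR-Gal4, TRANS format); dose compound 24 h; isolate RNA, RT-PCR, FAM primer extension, HpaI digest; quantify by capillary electrophoresis; positive direction vs DMSO.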

Chain of E-selectin (Homo sapiens) (P16581 whole entry, looked up): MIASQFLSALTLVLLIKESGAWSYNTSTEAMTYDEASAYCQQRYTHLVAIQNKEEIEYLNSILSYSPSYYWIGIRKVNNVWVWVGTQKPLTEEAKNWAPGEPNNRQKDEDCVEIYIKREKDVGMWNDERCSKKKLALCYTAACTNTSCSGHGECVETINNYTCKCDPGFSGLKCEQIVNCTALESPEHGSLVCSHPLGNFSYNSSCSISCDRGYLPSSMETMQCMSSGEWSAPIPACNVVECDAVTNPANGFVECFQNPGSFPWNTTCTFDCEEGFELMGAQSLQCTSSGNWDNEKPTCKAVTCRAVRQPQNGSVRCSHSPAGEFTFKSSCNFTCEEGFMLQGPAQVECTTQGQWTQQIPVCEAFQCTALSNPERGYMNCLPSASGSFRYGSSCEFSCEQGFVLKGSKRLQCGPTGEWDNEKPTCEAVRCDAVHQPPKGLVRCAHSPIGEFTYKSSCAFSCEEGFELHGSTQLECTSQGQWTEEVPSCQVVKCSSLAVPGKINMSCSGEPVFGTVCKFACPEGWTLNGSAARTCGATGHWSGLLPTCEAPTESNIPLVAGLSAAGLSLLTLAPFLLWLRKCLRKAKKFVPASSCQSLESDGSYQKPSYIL
Chain of human Vitamin D Receptor (VDR), VDR (gene 7421) (P11473 whole entry, looked up, the tested form may be a part): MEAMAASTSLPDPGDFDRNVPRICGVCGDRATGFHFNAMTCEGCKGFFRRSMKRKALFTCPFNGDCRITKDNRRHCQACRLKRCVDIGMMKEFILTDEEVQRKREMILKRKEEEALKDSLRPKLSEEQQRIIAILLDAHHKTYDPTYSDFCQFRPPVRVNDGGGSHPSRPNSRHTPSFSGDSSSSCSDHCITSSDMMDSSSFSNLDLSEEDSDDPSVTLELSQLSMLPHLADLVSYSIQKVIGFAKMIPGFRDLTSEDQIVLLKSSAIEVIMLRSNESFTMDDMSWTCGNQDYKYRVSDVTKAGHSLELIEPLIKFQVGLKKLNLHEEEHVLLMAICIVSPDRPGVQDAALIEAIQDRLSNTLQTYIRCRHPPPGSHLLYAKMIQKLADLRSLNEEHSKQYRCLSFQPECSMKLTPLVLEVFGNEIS
Chain of human Thyroid Receptor alpha (THRa1), THRA (gene 7067) (P10827 whole entry, looked up, the tested form may be a part): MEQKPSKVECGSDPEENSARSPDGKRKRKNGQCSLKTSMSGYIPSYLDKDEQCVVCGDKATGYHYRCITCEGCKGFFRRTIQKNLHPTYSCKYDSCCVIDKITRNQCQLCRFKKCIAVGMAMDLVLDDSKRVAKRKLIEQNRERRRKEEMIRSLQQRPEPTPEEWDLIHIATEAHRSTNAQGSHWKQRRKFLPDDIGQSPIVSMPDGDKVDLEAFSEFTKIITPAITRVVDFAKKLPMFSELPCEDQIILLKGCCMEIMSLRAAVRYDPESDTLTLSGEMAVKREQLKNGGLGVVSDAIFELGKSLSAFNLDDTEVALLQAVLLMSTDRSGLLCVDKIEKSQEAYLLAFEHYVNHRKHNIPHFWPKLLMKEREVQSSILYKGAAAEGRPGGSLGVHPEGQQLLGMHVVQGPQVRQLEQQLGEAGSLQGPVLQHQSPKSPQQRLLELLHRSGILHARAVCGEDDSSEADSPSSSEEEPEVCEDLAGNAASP
Chain of human Retinoid X Receptor beta (RXRb), RXRB (gene 6257) (P28702 whole entry, looked up, the tested form may be a part): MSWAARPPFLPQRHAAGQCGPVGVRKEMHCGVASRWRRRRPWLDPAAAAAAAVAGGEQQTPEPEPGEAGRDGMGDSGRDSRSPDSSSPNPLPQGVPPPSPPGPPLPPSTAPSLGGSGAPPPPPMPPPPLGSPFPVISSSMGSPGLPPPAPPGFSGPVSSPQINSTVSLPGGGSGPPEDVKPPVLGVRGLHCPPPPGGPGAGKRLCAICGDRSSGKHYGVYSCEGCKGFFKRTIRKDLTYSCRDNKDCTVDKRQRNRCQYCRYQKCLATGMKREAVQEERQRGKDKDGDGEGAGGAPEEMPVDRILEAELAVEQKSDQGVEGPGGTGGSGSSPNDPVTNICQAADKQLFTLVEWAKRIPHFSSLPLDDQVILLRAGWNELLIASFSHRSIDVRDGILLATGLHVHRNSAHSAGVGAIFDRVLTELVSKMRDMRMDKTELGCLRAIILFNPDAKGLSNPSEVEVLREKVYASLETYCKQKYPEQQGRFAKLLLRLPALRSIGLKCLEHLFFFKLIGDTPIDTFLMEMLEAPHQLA

OCC(CO)(CBr)CBr
outcome [1]: inactive | outcome [2]: inactive | outcome [3]: inactive | outcome [4]: inactive | outcome [5]: inactive | outcome [6]: inactive | outcome [7]: inactive

CN(C)c1ccc(C(=C2C=CC(=[N+](C)C)C=C2)c2ccccc2)cc1
outcome [1]: inactive | AC50 [2]: 205 nM (active) | AC50 [3]: 214 nM (active) | AC50 [4]: 8.2 nM (active) | AC50 [5]: 19.2 nM (active) | AC50 [6]: 8.2 nM (active) | AC50 [7]: 356 nM (active) | outcome [8]: inactive

CCCCCCCCCCCCCCCCCC[N+](C)(C)Cc1ccccc1
AC50 [1]: 50000 nM (active) | AC50 [2]: 2680 nM (active) | AC50 [3]: 3960 nM (active) | AC50 [4]: 716 nM (active) | AC50 [5]: 929 nM (active) | AC50 [6]: 515 nM (active) | AC50 [9]: 4380 nM (active) | AC50 [7]: 5260 nM (active) | outcome [8]: inactive

Clc1ccc(Nc2nnc(Cc3ccncc3)c3ccccc23)cc1
outcome [1]: inactive | AC50 [2]: 2360 nM (active) | AC50 [3]: 1670 nM (active) | outcome [4]: inactive | outcome [5]: inactive | outcome [6]: inactive | outcome [7]: inactive | outcome [8]: inactive

COc1ccccc1NC(=O)c1cc2ccccc2cc1O
AC50 [1]: 21700 nM (active)

O=P(O)(O)CCC(F)(F)C(F)(F)C(F)(F)C(F)(F)C(F)(F)C(F)(F)C(F)(F)C(F)(F)F
outcome [1]: inactive | outcome [2]: inactive | outcome [3]: inactive | outcome [4]: inactive | outcome [5]: inactive | outcome [6]: inactive | outcome [9]: inactive | outcome [7]: inactive | outcome [8]: inactive

CCCCC(CC)C(=O)OCCOCCOCCOCCOC(=O)C(CC)CCCC (stereo not given)
outcome [1]: inactive | AC50 [2]: 13600 nM (active) | outcome [3]: inactive | outcome [4]: inactive | outcome [5]: inactive | AC50 [6]: 11400 nM (active) | outcome [9]: inactive | outcome [7]: inactive | outcome [8]: inactive

CN(C)CCOC(c1ccccc1)c1ccccc1
outcome [1]: inactive | outcome [2]: inactive | outcome [3]: inactive | outcome [4]: inactive | AC50 [5]: 351 nM (active) | outcome [6]: inactive | outcome [7]: inactive

COC1=CC(=O)C[C@@H](C)[C@]12Oc1c(Cl)c(OC)cc(OC)c1C2=O
outcome [1]: inactive | outcome [2]: inactive | outcome [3]: inactive | outcome [4]: inactive | outcome [5]: inactive | outcome [6]: inactive | outcome [7]: inactive

CC(C)(O)C(=O)c1ccccc1
outcome [10]: inactive | outcome [8]: inactive

COC(=O)CC(C(C)=O)C(=O)OC (stereo not given)
outcome [1]: inactive | outcome [8]: inactive

CC(C)[C@@H]1CC[C@@H](C)C[C@H]1O
outcome [1]: inactive | outcome [8]: inactive

Oc1cccc2c(O)cccc12
outcome [1]: inactive | outcome [8]: inactive

O=C(O)CN(CCCN(CC(=O)O)CC(=O)O)CC(=O)O
outcome [1]: inactive | outcome [8]: inactive

CCc1cccc(CC)c1NC(=O)C(=O)O
outcome [1]: inactive | outcome [8]: inactive

Nc1cc(Cl)c(-c2cc(Cl)c(N)cc2Cl)cc1Cl
outcome [1]: inactive | outcome [8]: inactive

CC(=O)CC(C)C
outcome [1]: inactive | outcome [8]: inactive

NNc1nc(-c2ccc([N+](=O)[O-])cc2)cs1
AC50 [1]: 48500 nM (active) | outcome [8]: inactive

C[N+](C)(CCCNS(=O)(=O)CCC(F)(F)C(F)(F)C(F)(F)C(F)(F)C(F)(F)C(F)(F)F)CC(=O)[O-]
outcome [1]: inactive | outcome [8]: inactive

CCOC(C)=O
outcome [1]: inactive | outcome [8]: inactive

O=C(OC(=O)C(F)(F)C(F)(F)F)C(F)(F)C(F)(F)F
outcome [1]: inactive | outcome [8]: inactive

CC=O
outcome [1]: inactive | outcome [8]: inactive

CNNCc1ccc(C(=O)NC(C)C)cc1
outcome [1]: inactive | outcome [8]: inactive

C=C(c1ccc(C(=O)O)cc1)c1cc2c(cc1C)C(C)(C)CCC2(C)C
outcome [1]: inactive | outcome [8]: inactive
